Experimental data published in ChEMBL document CHEMBL1961873, “Compounds: GSK PKIS; Assays: Nanosyn kinase panel” (2012).

Key:
[1] = target: 5'-AMP-activated protein kinase catalytic subunit alpha-2 (Homo sapiens) (UniProt P54646); conditions: at 1 µM
[2] = target: T1, NUAK family SNF1-like kinase 1 (Homo sapiens) (UniProt O60285); conditions: at 0.1 µM
T1 sequence (whole entry): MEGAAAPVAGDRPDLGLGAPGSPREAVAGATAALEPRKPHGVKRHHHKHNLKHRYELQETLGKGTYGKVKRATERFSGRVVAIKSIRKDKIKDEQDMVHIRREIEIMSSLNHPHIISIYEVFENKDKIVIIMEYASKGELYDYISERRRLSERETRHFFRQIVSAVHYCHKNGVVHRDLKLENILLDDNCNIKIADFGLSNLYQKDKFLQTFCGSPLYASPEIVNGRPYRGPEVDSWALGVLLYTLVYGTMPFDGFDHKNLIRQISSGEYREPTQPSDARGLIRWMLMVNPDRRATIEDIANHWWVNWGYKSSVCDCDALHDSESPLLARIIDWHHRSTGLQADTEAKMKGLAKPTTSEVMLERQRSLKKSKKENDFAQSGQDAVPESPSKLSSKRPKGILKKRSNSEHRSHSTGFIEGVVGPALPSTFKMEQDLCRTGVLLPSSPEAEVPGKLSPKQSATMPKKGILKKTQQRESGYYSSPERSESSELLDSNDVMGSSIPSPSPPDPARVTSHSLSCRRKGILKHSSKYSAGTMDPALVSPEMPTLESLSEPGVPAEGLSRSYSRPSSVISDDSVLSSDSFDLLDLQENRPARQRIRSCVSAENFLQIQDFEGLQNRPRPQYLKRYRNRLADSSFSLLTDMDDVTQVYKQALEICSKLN

[3] = target: T1, NUAK family SNF1-like kinase 1 (Homo sapiens); conditions: at 1 µM
[4] = target: T2, Serine/threonine-protein kinase BRSK1 (Homo sapiens) (UniProt Q8TDC3); conditions: at 0.1 µM
T2 sequence (whole entry): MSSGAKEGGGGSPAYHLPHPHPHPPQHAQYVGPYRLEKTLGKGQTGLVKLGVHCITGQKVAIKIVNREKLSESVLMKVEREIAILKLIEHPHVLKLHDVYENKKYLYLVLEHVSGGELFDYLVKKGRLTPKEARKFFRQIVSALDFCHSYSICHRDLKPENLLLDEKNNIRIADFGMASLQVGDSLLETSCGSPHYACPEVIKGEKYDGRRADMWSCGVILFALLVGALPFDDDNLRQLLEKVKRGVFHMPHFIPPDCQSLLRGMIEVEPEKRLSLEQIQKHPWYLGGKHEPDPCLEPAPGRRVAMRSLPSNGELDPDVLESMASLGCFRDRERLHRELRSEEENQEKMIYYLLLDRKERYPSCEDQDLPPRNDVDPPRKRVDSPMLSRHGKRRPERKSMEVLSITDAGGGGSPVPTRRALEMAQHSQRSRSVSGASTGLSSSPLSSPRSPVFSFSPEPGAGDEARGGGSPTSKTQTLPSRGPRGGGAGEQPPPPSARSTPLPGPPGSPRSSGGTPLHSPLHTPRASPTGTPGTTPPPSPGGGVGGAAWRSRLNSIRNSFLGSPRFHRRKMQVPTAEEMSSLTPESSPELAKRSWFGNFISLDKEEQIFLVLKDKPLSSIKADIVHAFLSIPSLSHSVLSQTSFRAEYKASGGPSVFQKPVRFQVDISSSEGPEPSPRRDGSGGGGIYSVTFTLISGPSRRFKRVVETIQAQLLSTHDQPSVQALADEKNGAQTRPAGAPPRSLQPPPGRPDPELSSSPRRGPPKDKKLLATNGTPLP

[5] = target: T2, Serine/threonine-protein kinase BRSK1 (Homo sapiens); conditions: at 1 µM
[6] = target: T3, Serine/threonine-protein kinase BRSK2 (Homo sapiens) (UniProt Q8IWQ3); conditions: at 0.1 µM
T3 sequence (whole entry): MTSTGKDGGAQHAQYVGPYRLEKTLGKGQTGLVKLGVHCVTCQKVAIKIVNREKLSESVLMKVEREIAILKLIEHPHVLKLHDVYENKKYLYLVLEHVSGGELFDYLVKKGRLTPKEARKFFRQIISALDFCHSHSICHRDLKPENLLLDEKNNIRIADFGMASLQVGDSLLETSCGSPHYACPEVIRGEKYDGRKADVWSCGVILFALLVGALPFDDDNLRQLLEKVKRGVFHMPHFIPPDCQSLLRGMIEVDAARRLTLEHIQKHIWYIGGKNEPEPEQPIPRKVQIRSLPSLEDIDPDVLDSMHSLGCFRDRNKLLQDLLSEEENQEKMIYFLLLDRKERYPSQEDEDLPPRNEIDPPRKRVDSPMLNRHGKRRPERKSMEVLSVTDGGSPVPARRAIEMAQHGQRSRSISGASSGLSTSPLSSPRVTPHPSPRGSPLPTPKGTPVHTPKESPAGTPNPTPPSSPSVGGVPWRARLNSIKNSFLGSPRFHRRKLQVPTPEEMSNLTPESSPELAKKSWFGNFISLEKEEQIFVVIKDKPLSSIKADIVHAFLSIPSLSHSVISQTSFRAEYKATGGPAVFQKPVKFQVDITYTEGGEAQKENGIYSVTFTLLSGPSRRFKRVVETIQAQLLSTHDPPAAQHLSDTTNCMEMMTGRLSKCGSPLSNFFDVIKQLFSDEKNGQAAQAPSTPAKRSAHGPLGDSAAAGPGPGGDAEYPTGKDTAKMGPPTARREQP

[7] = target: T3, Serine/threonine-protein kinase BRSK2 (Homo sapiens); conditions: at 1 µM
[8] = target: Calcium/calmodulin-dependent protein kinase type 1D (Homo sapiens) (UniProt Q8IU85); conditions: at 0.1 µM
[9] = target: Calcium/calmodulin-dependent protein kinase type 1D (Homo sapiens) (UniProt Q8IU85); conditions: at 1 µM
[10] = target: Calcium/calmodulin-dependent protein kinase type II subunit alpha (Homo sapiens) (UniProt Q9UQM7); conditions: at 0.1 µM
[11] = target: Calcium/calmodulin-dependent protein kinase type II subunit alpha (Homo sapiens) (UniProt Q9UQM7); conditions: at 1 µM
[12] = target: Calcium/calmodulin-dependent protein kinase type II subunit delta (Homo sapiens) (UniProt Q13557); conditions: at 0.1 µM
[13] = target: Calcium/calmodulin-dependent protein kinase type II subunit delta (Homo sapiens) (UniProt Q13557); conditions: at 1 µM
[14] = target: T4, Calcium/calmodulin-dependent protein kinase type IV (Homo sapiens) (UniProt Q16566); conditions: at 0.1 µM
T4 sequence (whole entry): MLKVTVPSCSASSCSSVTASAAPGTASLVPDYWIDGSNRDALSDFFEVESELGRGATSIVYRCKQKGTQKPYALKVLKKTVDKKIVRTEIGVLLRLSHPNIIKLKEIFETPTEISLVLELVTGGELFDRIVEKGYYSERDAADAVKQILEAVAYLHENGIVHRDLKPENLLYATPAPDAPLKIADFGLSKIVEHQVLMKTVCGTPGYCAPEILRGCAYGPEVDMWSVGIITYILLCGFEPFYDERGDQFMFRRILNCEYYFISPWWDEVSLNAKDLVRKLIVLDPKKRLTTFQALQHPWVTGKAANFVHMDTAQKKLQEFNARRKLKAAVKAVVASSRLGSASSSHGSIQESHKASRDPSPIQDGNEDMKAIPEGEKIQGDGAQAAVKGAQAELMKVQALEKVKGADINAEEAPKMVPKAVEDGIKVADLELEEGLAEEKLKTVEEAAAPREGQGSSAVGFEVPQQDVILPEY

[15] = target: T4, Calcium/calmodulin-dependent protein kinase type IV (Homo sapiens); conditions: at 1 µM
[16] = target: T5, Serine/threonine-protein kinase Chk1 (Homo sapiens) (UniProt O14757); conditions: at 0.1 µM
T5 sequence (whole entry): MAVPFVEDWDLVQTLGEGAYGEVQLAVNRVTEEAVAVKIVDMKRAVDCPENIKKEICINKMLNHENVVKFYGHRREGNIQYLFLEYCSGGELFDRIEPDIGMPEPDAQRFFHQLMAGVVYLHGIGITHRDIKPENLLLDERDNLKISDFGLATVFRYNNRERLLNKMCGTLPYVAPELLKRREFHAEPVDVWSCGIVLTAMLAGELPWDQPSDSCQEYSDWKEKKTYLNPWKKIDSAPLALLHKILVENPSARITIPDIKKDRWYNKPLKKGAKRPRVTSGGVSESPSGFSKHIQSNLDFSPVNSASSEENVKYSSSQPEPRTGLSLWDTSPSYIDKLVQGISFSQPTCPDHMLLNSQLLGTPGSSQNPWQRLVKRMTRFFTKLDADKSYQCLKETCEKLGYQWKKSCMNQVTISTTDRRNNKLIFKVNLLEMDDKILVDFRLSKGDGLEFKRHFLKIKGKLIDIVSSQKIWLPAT

[17] = target: T5, Serine/threonine-protein kinase Chk1 (Homo sapiens); conditions: at 1 µM
[18] = target: Serine/threonine-protein kinase Chk2 (Homo sapiens) (UniProt O96017); conditions: at 0.1 µM
[19] = target: Serine/threonine-protein kinase Chk2 (Homo sapiens) (UniProt O96017); conditions: at 1 µM
[20] = target: Death-associated protein kinase 1 (Homo sapiens) (UniProt P53355); conditions: at 0.1 µM;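 note: reported figure is the mean inhibition of DAPK1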
Sequence of Death-associated protein kinase 1 (Homo sapiens) (P53355 whole entry, looked up): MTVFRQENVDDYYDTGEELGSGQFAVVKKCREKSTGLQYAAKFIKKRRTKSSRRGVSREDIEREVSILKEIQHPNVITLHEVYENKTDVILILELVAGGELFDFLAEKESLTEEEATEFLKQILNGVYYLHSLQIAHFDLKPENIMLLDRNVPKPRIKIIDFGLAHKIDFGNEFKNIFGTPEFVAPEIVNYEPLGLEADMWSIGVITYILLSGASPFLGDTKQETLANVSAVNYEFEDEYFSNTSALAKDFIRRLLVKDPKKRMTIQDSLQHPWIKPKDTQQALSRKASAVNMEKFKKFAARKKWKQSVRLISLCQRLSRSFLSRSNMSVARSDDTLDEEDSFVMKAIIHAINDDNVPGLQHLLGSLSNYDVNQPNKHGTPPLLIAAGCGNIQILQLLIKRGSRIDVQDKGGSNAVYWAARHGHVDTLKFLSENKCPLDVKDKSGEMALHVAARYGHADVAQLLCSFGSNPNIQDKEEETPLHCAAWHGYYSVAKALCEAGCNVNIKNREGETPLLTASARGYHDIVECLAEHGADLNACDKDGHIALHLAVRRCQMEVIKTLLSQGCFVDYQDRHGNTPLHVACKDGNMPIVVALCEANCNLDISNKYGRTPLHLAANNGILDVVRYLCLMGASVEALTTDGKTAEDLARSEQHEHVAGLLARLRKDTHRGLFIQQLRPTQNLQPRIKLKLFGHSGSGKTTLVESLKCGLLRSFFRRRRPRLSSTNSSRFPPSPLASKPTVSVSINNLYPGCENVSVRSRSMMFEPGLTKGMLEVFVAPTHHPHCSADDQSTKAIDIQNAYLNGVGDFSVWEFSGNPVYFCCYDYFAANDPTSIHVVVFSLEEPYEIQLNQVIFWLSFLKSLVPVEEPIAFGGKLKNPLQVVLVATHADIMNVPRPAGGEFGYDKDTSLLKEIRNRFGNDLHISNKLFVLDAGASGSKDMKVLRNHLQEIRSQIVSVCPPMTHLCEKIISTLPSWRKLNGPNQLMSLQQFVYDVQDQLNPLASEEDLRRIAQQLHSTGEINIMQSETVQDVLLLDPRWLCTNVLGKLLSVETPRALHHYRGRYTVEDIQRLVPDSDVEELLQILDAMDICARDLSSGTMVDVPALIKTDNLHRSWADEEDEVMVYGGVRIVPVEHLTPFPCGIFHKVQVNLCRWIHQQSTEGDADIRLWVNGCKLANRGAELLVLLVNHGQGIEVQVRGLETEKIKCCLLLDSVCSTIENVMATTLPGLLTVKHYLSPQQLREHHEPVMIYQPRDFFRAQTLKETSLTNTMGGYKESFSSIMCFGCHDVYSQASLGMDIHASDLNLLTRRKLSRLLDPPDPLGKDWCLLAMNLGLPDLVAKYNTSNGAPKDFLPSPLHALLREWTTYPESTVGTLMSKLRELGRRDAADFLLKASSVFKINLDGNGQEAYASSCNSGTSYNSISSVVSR

Sequence of 5'-AMP-activated protein kinase catalytic subunit alpha-2 (Homo sapiens) (P54646 whole entry, looked up): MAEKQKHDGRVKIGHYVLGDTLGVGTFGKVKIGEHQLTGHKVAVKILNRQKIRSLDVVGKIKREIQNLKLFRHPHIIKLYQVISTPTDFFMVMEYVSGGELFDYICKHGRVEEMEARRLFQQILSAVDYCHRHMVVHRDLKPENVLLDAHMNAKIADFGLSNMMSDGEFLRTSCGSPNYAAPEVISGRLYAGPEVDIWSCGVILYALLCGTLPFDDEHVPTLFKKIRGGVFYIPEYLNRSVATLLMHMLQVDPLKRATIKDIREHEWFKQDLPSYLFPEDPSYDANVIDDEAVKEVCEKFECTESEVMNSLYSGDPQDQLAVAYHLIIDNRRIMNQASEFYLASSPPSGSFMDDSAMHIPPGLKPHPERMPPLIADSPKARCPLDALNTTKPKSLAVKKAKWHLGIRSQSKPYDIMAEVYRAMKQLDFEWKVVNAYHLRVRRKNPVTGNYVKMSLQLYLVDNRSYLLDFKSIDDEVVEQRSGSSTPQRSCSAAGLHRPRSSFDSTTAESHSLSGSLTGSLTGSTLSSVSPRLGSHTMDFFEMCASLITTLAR
Sequence of Calcium/calmodulin-dependent protein kinase type 1D (Homo sapiens) (Q8IU85 whole entry, looked up): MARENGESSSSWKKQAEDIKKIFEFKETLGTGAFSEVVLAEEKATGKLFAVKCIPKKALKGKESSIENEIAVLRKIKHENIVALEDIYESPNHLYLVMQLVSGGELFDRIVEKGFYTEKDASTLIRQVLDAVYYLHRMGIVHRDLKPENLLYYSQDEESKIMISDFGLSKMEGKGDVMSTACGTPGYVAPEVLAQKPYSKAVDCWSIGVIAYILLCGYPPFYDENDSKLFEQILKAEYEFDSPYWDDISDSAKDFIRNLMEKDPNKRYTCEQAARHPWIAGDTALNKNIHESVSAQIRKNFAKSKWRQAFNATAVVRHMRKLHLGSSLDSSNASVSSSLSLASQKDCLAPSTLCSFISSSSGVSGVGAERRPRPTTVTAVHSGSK
Sequence of Serine/threonine-protein kinase Chk2 (Homo sapiens) (O96017 whole entry): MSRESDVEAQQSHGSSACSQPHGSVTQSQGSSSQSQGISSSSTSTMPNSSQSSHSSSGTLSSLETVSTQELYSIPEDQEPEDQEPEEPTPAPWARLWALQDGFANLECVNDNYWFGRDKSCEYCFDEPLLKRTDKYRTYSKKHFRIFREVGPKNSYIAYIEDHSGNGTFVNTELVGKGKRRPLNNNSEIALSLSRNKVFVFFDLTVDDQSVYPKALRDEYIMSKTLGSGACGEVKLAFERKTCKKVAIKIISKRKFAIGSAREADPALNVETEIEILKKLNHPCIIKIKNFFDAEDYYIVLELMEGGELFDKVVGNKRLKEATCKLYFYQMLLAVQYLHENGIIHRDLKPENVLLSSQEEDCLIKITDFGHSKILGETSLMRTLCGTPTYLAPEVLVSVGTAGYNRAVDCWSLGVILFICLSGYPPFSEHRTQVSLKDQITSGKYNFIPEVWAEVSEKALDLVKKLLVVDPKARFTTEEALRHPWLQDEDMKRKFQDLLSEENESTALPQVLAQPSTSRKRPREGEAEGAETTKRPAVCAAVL
Sequence of Calcium/calmodulin-dependent protein kinase type II subunit alpha (Homo sapiens) (Q9UQM7 whole entry): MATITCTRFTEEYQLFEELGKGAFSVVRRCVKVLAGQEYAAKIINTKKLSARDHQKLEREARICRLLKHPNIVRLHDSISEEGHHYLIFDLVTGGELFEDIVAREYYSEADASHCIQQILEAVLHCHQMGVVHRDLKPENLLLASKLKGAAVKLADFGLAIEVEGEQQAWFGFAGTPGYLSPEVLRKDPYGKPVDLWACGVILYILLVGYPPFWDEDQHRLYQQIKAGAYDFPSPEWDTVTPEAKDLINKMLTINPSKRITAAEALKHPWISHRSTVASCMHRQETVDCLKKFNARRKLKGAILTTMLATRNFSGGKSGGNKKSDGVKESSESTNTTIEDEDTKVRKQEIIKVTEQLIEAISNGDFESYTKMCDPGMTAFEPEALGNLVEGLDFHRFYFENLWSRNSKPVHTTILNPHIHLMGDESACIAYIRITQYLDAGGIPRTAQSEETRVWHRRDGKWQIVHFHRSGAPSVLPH
Sequence of Calcium/calmodulin-dependent protein kinase type II subunit delta (Homo sapiens) (Q13557 whole entry): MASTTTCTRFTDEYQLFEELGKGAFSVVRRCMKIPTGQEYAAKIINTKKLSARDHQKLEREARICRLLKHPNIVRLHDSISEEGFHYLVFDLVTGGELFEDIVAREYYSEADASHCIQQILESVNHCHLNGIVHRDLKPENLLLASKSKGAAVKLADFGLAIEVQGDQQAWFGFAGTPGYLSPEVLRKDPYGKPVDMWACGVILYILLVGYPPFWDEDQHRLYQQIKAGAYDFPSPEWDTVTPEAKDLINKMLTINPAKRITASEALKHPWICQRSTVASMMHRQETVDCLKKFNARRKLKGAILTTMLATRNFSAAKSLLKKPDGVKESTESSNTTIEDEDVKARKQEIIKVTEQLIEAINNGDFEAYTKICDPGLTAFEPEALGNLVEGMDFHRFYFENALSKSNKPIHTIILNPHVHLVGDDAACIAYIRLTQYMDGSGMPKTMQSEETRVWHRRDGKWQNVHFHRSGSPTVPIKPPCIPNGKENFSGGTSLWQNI

Row | Compound | inhibition [1] | inhibition [2] | inhibition [3] | inhibition [4] | inhibition [5] | inhibition [6] | inhibition [7] | inhibition [8] | inhibition [9] | inhibition [10] | inhibition [11] | inhibition [12] | inhibition [13] | inhibition [14] | inhibition [15] | inhibition [16] | inhibition [17] | inhibition [18] | inhibition [19] | inhibition [20]
1 | COc1ccc(-c2oc3ncnc(N)c3c2-c2ccc(NC(=O)Nc3cc(C(F)(F)F)ccc3F)cc2)cc1 | 7.89% | 4.62% | 9.26% | 5.38% | 11.7% | 8.06% | 13.9% | 1.06% | 11.9% | 4.73% | 16.9% | 6.01% | 21.5% | 0.6% | 13.4% | 8.35% | 6.88% | 2.06% | 3.88% | 5.33%
2 | O=C(Nc1n[nH]c2cc(-c3ccc(F)cc3)ccc12)C1CC1 | 6.01% | 0.71% | 2.52% | 4.68% | 26.2% | 6.41% | 33.5% | 0.43% | 1.06% | 0.76% | 5.83% | 2.59% | 3.77% | -0.12% | 1.07% | 8.27% | 10.8% | 6.26% | 6.67% | 9.31%
3 | CS(=O)(=O)CCNCc1ccc(-c2ccc3ncnc(Nc4ccc(OCc5ccccc5)c(C(F)(F)F)c4)c3c2)o1 | 3.87% | -0.55% | -0.02% | 0.14% | 4.02% | 3.18% | 4.31% | 0.11% | 4.44% | 2.86% | -1.78% | 1.83% | 1.77% | -0.46% | -1.2% | 8.46% | 10.8% | 7.47% | 7.84% | 12.8%
4 | c1ccc(-c2nc3n(c2-c2ccc4c(c2)OCO4)CCC3)nc1 | 3.64% | 4.41% | -1.66% | 1.42% | 2.54% | 1.52% | 4.23% | 0.16% | 0.16% | -0.46% | 0.36% | 1.63% | 0.93% | 0.61% | -0.72% | 3.23% | 3.51% | -0.09% | 0.94% | 1.93%
5 | COC(=O)Nc1nc2ccc(Oc3ccc(NC(=O)Nc4cccc(Cl)c4)cc3)cc2[nH]1 | 2.32% | 1.13% | -0.04% | -0.24% | -0.19% | 1.18% | 0.86% | 0.74% | 0.72% | -1.44% | -1.94% | 1.3% | 0.37% | 0.3% | -1.27% | -1.18% | -8.11% | 0.39% | 0.53% | 0.42%
6 | Fc1ccc(-c2cc(-c3c[nH]nc3-c3ccccn3)ccn2)cc1 | 1.61% | -0.78% | -3.39% | -0.21% | 0.81% | 1.49% | 1.96% | -2.23% | -1.28% | 3.34% | 2.33% | 2.86% | 4.06% | -2.35% | -4.94% | 1.21% | -0.75% | 4.88% | 5.9% | 0.73%
